Laboratory results published in the supplement of paper PMC11417369.
± gives the standard deviation of the averaged measurements. Whole data set: some 25,000 sequences, median “ln(normalized median fluorescence intensity)” near 8.9, cut for the highest 2% near 10. This excerpt belongs to a sample that is enriched for the highest values.

Each sequence was assayed on PfAP2-LT AP2 domain (GST-tagged) (assay: gcPBM binding intensity (ln(normalized median fluorescence intensity)); higher = stronger DNA binding).
Outline: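 Binding intensity is defined as the maximum Masliner-normalised natural-log median intensity across replicate spots for either probe orientation. It was measured on an Agilent 4 × 180k array of primer-extended double-stranded 36-bp intergenic genomic probes and negative controls, to which GST-tagged P. falciparum DNA-binding domains made in E. coli were applied for 1 h in 1× PBS with 1% milk, 0.2 mg/ml BSA, 0.5% salmon testes DNA and 0.03% Triton X-100. Detection was by Alexa488 anti-GST antibody and scanning at 488 nm.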

| Sequence | gcPBM binding intensity (ln) |
| --- | --- |
| ACAATAAACATATATACACACACAAAAAAAAAAACA [CACACA_site8033] | 9.64 ± 0.33 |
| ATAATATGAAAACACACACACACACTAATAAAAAAA [CACACA_site8617] | 10.3 ± 0.16 |
| CCCACTAAAAAACACACACACACACCCATATATATA [CACACA_site6140] | 10.31 ± 0.078 |
| TTCTTTTTAAATTACACACACATATATATATGTATA [CACACA_site3515] | 9.32 ± 0.41 |
| CGTGGGAGCAGACACACACACACACGCATATTTATA [CACACA_site6290] | 9.89 ± 0.45 |
| TTATATATACCATAATGTACTCTATTATATAAAAAA [XGTACX_site7464] | 8.41 ± 0.4 |
| CATTTTGTAAGATATGCACACATGGATCATATTTTA [CACACA_site423] | 8.95 ± 0.34 |
| AAAAAAAAAAAAAAAACACACATTTGAAGAAAAAAA [CACACA_site7389] | 8.58 ± 0.51 |
| TGTGTATAAATATACACACACATATAAATATTTTAA [CACACA_site7005] | 9.09 ± 0.35 |
| TATAAGCAAAAACACACACACATATATATATATATA [CACACA_site3804] | 10.2 ± 0.23 |
| GATCTACATGAAAGGACACACAAATATATATATATA [CACACA_site84] | 9.62 ± 0.35 |
| AAAAAAAAAAAACATACACACAAATATATACATACA [CACACA_site4011] | 9.15 ± 0.33 |
| AACATATACACGAACACACACACATATATATATATA [CACACA_site502] | 10.3 ± 0.26 |
| TAAAATATATATATGTGTACATAACATATAATTTTT [XGTACX_site1725] | 8.6 ± 0.46 |
| ACATCAAGCAGACACACACACACACCCACCCACCGA [CACACA_site371] | 10.4 ± 0.11 |
| TCTTATCCATATATTACACACTATATATAGAAATTA [CACACA_site291] | 8.66 ± 0.39 |
| TTTAAATACAGACATACACACATACACGCACATATA [CACACA_site6400] | 9.49 ± 0.37 |
| AACATAATAAAAAAACGTACATAATTTTATATACAT [XGTACX_site6602] | 8.87 ± 0.41 |
| ATAAGAAAAGGACACACACACAAAAAAAAAAAAAAA [CACACA_site7351] | 9.48 ± 0.51 |

| Sequence | gcPBM binding intensity (ln) |
| --- | --- |
| TATACAGATATATATACACACATATATATAAATACA [CACACA_site4383] | 9.24 ± 0.39 |
| TACTTGTTATTAACATGTACAAAAAAAAAAAAAATT [XGTACX_site1338] | 8.46 ± 0.42 |
| TAACAAATATTATTTTGTACATAATATATATATATA [XGTACX_site6898] | 8.6 ± 0.32 |
| TAAAAGGAGACATATACACACATATATATATATATA [CACACA_site5539] | 10 ± 0.23 |
| CATACATACAAACACACACACATATATATATATATA [CACACA_site43] | 10.16 ± 0.042 |
| TTTTTATTTATTAATACACACACACCCACCCACAAA [CACACA_site7965] | 9.805 ± 0.064 |
| CATACACCCATACATACACACATACAGATATATATA [CACACA_site5123] | 9.29 ± 0.33 |
| GATATGTACTAATACACACACATATATATATATATA [CACACA_site1022] | 10.2 ± 0.23 |
| AAAAAAAAAAAACATACACACATACATACATATATA [CACACA_site8222] | 9.26 ± 0.35 |
| ATAGTATACAGACACACACACACACGGATATAAATA [CACACA_site6914] | 10.1 ± 0.36 |
| AAAAAAAAAAAATACACACAAACACAAATTAAATAA [CACACA_site3809] | 9.32 ± 0.32 |
| ACAATTTATATTATATGTACTTAAAAAGTTCGTAAA [XGTACX_site6421] | 8.47 ± 0.27 |
| AAAAAAAAAACACGCGCACACACACCCACCCACCCA [CACACA_site8689] | 10.365 ± 0.0071 |
| GTTTTTTTTTTTTTGGTGCGTCATTTTCAAAAGAAG [GTGCAC_site9745] | 8.57 ± 0.41 |
| GTATATATATATATATATATATATATATATATATAT [CACACA_negctrl_site609] | 9.63 ± 0.042 |
| ATATTTATATATATCATACACACTAATATGTATATT [CACACA_site3409] | 8.95 ± 0.42 |
| TATACACGCGGACACACACACACACGCAAAAAAAAA [CACACA_site6377] | 10 ± 0.23 |
| TGCACAAAATTATGCACACACCTAAAATTAATTTTT [CACACA_site5596] | 9.06 ± 0.34 |
| GTATATATGTATGTATGTACGTATATAGTTATGTAT [XGTACX_site6769] | 8.98 ± 0.3 |

| Sequence | gcPBM binding intensity (ln) |
| --- | --- |
| AAAGGGGATATATGAACACACAAAAAAAAAATATAT [CACACA_site2896] | 9.13 ± 0.68 |
| CATACTCACCAACACACACACACACCCATATAGAAT [CACACA_site592] | 10.2 ± 0.28 |
| AAATGGGCTTATTTATGTACTTAAATATATCTACCC [XGTACX_site3823] | 8.85 ± 0.61 |
| CCTCCCATTTTTACACGTACACATTTAAAATAGACT [XGTACX_site5640] | 8.95 ± 0.21 |
| TTATATATAAATGTGTGTACTTATAAAATAATCATT [XGTACX_site5370] | 8.78 ± 0.43 |
| AACAGACATAGAAACACACATACATACATACATACA [CACACA_site2479] | 9.53 ± 0.65 |
| ATAAATCAAAGGCACACACACAAAAAAAAAAAAAAA [CACACA_site160] | 9.62 ± 0.49 |
| CATTATAAGAAACACACACACATATATATATATATA [CACACA_site1051] | 10.2 ± 0.25 |
| ATAATATATATATAAACACACAAAAAAAATTATATA [CACACA_site1534] | 8.96 ± 0.42 |
| AAAACAAACGGACACACACACATATATATATATATA [CACACA_site5924] | 10.2 ± 0.44 |
| TCAAAGCACAGATACACACACATATATATATATATA [CACACA_site287] | 10.18 ± 0.014 |
| ATATAATAGTATATATGTACATATATTTAAATACTA [XGTACX_site1135] | 8.82 ± 0.4 |
| GTGTAAATATAATTAGTTTCACAAAACAAATATTTA [CACACA_negctrl_site717] | 8.61 ± 0.42 |
| TATACACACAGACATGCATGCACATATATATATACA [TGCATGCA_site30] | 9.54 ± 0.42 |
| TTTTTTTTTTTTTTTTGTACACATAATATGAATAAT [XGTACX_site2661] | 8.57 ± 0.32 |
| TATTAATTTTTATACGCATGTGTATAGTAATATATA [TGCATGCA_site1010] | 8.66 ± 0.37 |
| AAAAAAAAAAAAAACACACACACACCCATACAAAAT [CACACA_site1446] | 10.12 ± 0.064 |
| TTAAATAAGTAATTATGTACATATAATATTCTTTAT [XGTACX_site5280] | 8.6 ± 0.42 |
| TAAATAAATAAAAAAACACACATATAAATATAAATA [CACACA_site7815] | 8.9 ± 0.52 |
